Experimental data published in PubChem BioAssay (NCATS).
Active and inactive are the calls of the source. Calls come from the whole dose curve; as a rule, active = well fitted curve in the direction sought with a large enough effect; inconclusive = small, poorly fitted or top-dose-only effect, or effect the other way, or another doubt; inactive = no such curve, though single readings can be large or run the other way.

test: qHTS for inhibitors of adenylyl cyclases using a fission yeast platform: a pilot screen against the NCATS LOPAC library (AID 1347410); settings: S. pombe CHP2027, fbp1-GFP fluorescence, 18 h, yeast expressing mammalian AC9 and human GNAS; series mostly up to 57.5 µM
Excerpt: PI: Charles S. Hoffman Ph.D
Boston College, 140 Commonwealth Ave., Chestnut Hill, MA
Assay Development and Screening Technology Laboratory (ADST)
National Center for Advancing Translational Sciences (NCATS), Rockville, MD
National Institute of Health (NIH), Bethesda, Maryland
The fission yeast Schizosaccharomyces pombe uses a cAMP signaling pathway to link glucose-sensing to Protein Kinase A activity in order to regulate cell growth, sexual development, gluconeogenesis, and exit from stationary phase. Here, we describe the successful functional expression of all ten mammalian adenylyl cyclase (AC) genes, along with the human GNAS G-alpha gene in this organism. By measuring expression of a PKA-repressed fbp1-GFP reporter together with direct measurements of intracellular cAMP levels, one can detect both basal AC activity from all ten AC genes as well as GNAS-stimulated activity from eight of the nine transmembrane ACs (tmACs; AC2-AC9).
Further confirmation and validation of active compounds lead to the identification of diphenyleneiodonium chloride (DPI) as an inhibitor of basal AC activity. This fluorescence based fbp1-GFP-GNAS screening technology could facilitate the development of therapeutic compounds that target GNAS or the ACs, an area in which there is significant unmet need.
The gain-of-signal output is not substantially affected by cytotoxic compounds within the library.
Getz RA, et al., A fission yeast platform for heterologous expression of mammalian adenylyl cyclases and high throughput screening, Cellular Signaling, 2019, 60: 114-121. doi.org/10.1016/j.cellsig.2019.04.010.
PROTOCOL TABLE (as described by Inglese J, Shamu CE and Guy RK. 2007)
SEQUENCE No. (e.g., 1, 2, 3, etc.); […] (e.g., Cells, Incubation, Reagent, etc.); VALUE; DESCRIPTION.
1; Dispense growth medium; 2 uL; black, clear bottom, low base, 1536-well Aurora assay plate.
2; Compounds and control; 23 nL; Kalypsis pin tool (Wako USA) equipped with a 1536-well pin head to transfer to the assay plates.
3; Dispense yeast cells; 2 uL; CHP2027 cells.
4; Incubation; 18 hours (dark at 30C); Non-humidified microbial incubator.
5; Detector; 425V; Fluorescence; laser scanning cytometry.
NOTES (numbers refer to Sequence numbers above)
1. S. pombe growth medium EMM containing histidine, lysine, and uracil was initially dispensed into the assay plate to avoid yeast contamination using a Multidrop Combi dispenser (Thermo Fisher Scientific).
2. 10 mM stock solution of DPI (Sigma-Aldrich D2926) dissolved in DMSO was used as a 16-point dose response positive control, while 1.11 mM DPI stock solution was used as a single point max response positive control. Solvent DMSO was used as the negative control. Control DPI was transferred as a single-dose (column 3; rows 1-32; 1.11 mM stock), and multi-dose (column 4; rows 1-32; 10mM stock; 1:1.5 dilution; 16pnt titration) positive controls. Vehicle control DMSO was pinned into column 1-2, rows 1-32. Lopac compounds were pinned into columns 5-48 resulting to a final concentration range 57 µM to 78.4 nMControl DPI stock (10 mM) was prepared by dissolving 10 mg in 3.18 mL DMSO; while 1.11 mM DPI stock was prepared by mixing 100 uL of 10 mM DPI with 800 uL DMSO. To create the control plates, we initially start with a 384-well compound working plate. With a repeater pipette, (a.) 16 uL/well of 1.11 mM DPI was added to column 3; (b.) 16 uL/well of DMSO was added into rows 2-16 of column 4; (c.) 50 uL/well of DPI added to rows 1 and 2 of column 4; (d.) 32 uL serial dilution (two-thirds-fold) from rows 2 to 16 of column 4 with manual pipette. From the 384-well compound working plate, 7 uL of respective control compound was transferred to respective columns of the 1536-well compound plate using a multichannel pipette.
3. S. pombe CHP2027 (AC9-GNAS-PDE4D2) expressing fbp1-GFP cells were grown at 30C in EMM medium containing histidine, lysine, and uracil. […]

| Structure (SMILES) | outcome |
| --- | --- |
| NS(=O)(=O)c1cc2c(cc1Cl)NCNS2(=O)=O | inactive |
| Cc1ccc(-c2cc(C(F)(F)F)nn2-c2ccc(S(N)(=O)=O)cc2)cc1 | inactive |
| CN(C)C(=O)C(CCN1CCC(O)(c2ccc(Cl)cc2)CC1)(c1ccccc1)c1ccccc1 | inactive |
| CN(CCOc1ccc(NS(C)(=O)=O)cc1)CCc1ccc(NS(C)(=O)=O)cc1 | inactive |
| CC(C)(C)C(=O)Oc1ccc(S(=O)(=O)Nc2ccccc2C(=O)NCC(=O)O)cc1 | inactive |
| Cn1cnc2c1c(=O)[nH]c(=O)n2C | inactive |
| O=C(Nc1ccc([N+](=O)[O-])cc1Cl)c1cc(Cl)ccc1O | inactive |
| OCCN(CCO)c1nc(N2CCCCC2)c2nc(N(CCO)CCO)nc(N3CCCCC3)c2n1 | inactive |
| Clc1ccc2nsnc2c1NC1=NCCN1 | inactive |
| Cc1ccc(C(=O)Nc2ccc(S(=O)(=O)O)c3cc(S(=O)(=O)O)cc(S(=O)(=O)O)c23)cc1NC(=O)c1cccc(NC(=O)Nc2cccc(C(=O)Nc3cc(C(=O)Nc4ccc(S(=O)(=O)O)c5cc(S(=O)(=O)O)cc(S(=O)(=O)O)c45)ccc3C)c2)c1 | inactive |
| Nc1nnc(-c2cccc(Cl)c2Cl)c(N)n1 | inactive |
| O=C1Cc2cc(CCN3CCN(c4nsc5ccccc45)CC3)c(Cl)cc2N1 | inactive |
| Cc1cn([C@H]2C=C[C@@H](CO)O2)c(=O)[nH]c1=O | inactive |
| CN1CCC(=C2c3ccccc3CC(=O)c3sccc32)CC1 | inactive |
| CC(=O)OCC(CCn1cnc2cnc(N)nc21)COC(C)=O | inactive |
| NCCS(=O)(=O)O | inactive |
| O=C(c1ccc(OCCN2CCCCC2)cc1)c1c(-c2ccc(O)cc2)sc2cc(O)ccc12 | inactive |
| COc1cc2nc(N3CCN(C(=O)C4COc5ccccc5O4)CC3)nc(N)c2cc1OC (stereo not given) | inactive |
| C[C@H]1c2cccc(O)c2C(O)=C2C(=O)[C@]3(O)C(O)=C(C(N)=O)C(=O)[C@@H](N(C)C)[C@@H]3[C@@H](O)[C@@H]21 | inactive |
| CCCCc1oc2ccccc2c1C(=O)c1cc(I)c(OCCN(CC)CC)c(I)c1 | inactive |

| Structure (SMILES) | outcome |
| --- | --- |
| CC[N+](CC)(CC)CCOc1cccc(OCC[N+](CC)(CC)CC)c1OCC[N+](CC)(CC)CC | inactive |
| NCCCCCC(=O)O | inactive |
| Cc1cc(C(C)(C)C)cc(C)c1CC1=NCCN1 | inactive |
| COc1ccc(C2CNC(=O)C2)cc1OC1CCCC1 (stereo not given) | inactive |
| O=c1[nH]cc(F)c(=O)[nH]1 | inactive |
| CC[C@@]1(O)C(=O)OCc2c1cc1n(c2=O)Cc2cc3c(CN(C)C)c(O)ccc3nc2-1 | inactive |
| O=C(c1ccc(F)cc1)C1CCN(CCn2c(=O)[nH]c3ccccc3c2=O)CC1 | inactive |
| O=C1N(c2ccccc2)c2ccccc2C1(Cc1ccncc1)Cc1ccncc1 | inactive |
| O=c1c(O)c(-c2ccc(O)c(O)c2)oc2cc(O)cc(O)c12 | inactive |
| CCOC(=O)Nc1ccc(NCc2ccc(F)cc2)nc1N | inactive |
| CN1CCN(CCCN2c3ccccc3Sc3ccc(Cl)cc32)CC1 | inactive |
| CC(C)Cc1ccc(C(C)C(=O)O)cc1 (stereo not given) | inactive |
| NCCc1cnc[nH]1 | inactive |
| Clc1ccc(C(c2ccccc2Cl)C(Cl)Cl)cc1 (stereo not given) | inactive |
| C[C@](N)(Cc1ccc(O)c(O)c1)C(=O)O | inactive |
| Nc1nc2c(ncn2COC(CO)CO)c(=O)[nH]1 | inactive |
| Fc1ccc([C@@H]2CCNC[C@H]2COc2ccc3c(c2)OCO3)cc1 | inactive |
| CN(C)c1nc(N(C)C)nc(N(C)C)n1 | inactive |
| Clc1ccc2c(c1)C(N1CCNCC1)=Nc1ccccc1O2 | inactive |
| CC(C)(Oc1ccc(C2CC2(Cl)Cl)cc1)C(=O)O (stereo not given) | inactive |
